Test results published in the supplement of paper PMC4840960.

Assays:
[1] = system: E18 rat cortical neuron-glia co-culture; experiment: fiber score / MBP score (myelination specific beyond OL differentiation) (ratio); higher = more myelination-specific MBP alignment; details: treatment time: 8 days (DIV5-DIV13)
Outline: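 Papain-dissociated primary E18 rat cortical co-cultures, plated at 20,000 cells/well on poly-d-lysine/laminin 96-well plates, were exposed to library compounds at 1 or 5 µM in myelination medium between DIV5 and DIV13. Following fixation in 4 % paraformaldehyde, cultures were stained for MBP, Olig2 and DAPI, and four 10X fields per well were analysed in duplicate wells. Values are the ratio of fiber score (continuous MBP fiber length per Olig2+ nucleus) to MBP score (thresholded MBP area × intensity per Olig2+ nucleus).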

[2] = system: E18 rat cortical neuron-glia co-culture; experiment: myelination (MBP fiber length per Olig2+ nucleus), % of 1 µM DAPT response (DMSO = 0) (% of DAPT); higher = more myelination, active = 50 or more; details: treatment time: 8 days (DIV5-DIV13)
Outline: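 Myelination, expressed as continuous straight MBP fiber length per Olig2+ nucleus, was normalised to 0.1 % DMSO as 0 and a 1 µM positive control as 100. The cultures were primary E18 rat cortical co-cultures dissociated with papain and plated at 20,000 cells/well on poly-d-lysine/laminin-coated 96-well plates. They received library compounds at 1 or 5 µM in myelination medium between DIV5 and DIV13. Analysis covered four 10X fields per well in duplicate wells after 4 % paraformaldehyde fixation and immunostaining for MBP and Olig2 with DAPI.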

In the case of `COc1ccccc1OCC(O)COC(N)=O` (configuration not stated) [Methocarbamol], the “fiber score / MBP score” value ([1]; 1 µM) is reported as 0.67, the “fiber score / MBP score” value ([1]; 5 µM) is reported as 0.985 and the myelination ([2]; 1 µM) is reported as -9.38 (inactive). For the same compound, the myelination ([2]; 5 µM) was -3.49 (inactive).

`CCn1cc(C(=O)O)c(=O)c2cc(F)c(N3CCN(C)CC3)cc21` [Pefloxacin] was tested, and the “fiber score / MBP score” value ([1]; 1 µM) was 1, the “fiber score / MBP score” value ([1]; 5 µM) was 0.8 and the myelination ([2]; 1 µM) was -8.57 (inactive). The myelination ([2]; 5 µM) was -12.3 (inactive).

`O=C(O)CCCc1ccccc1` [4-Phenylbutyric acid] was tested, and the “fiber score / MBP score” value ([1]; 1 µM) was 1.07, the “fiber score / MBP score” value ([1]; 5 µM) was 0.747 and the myelination ([2]; 1 µM) was 10.1 (inactive). For the same compound, the myelination ([2]; 5 µM) was -8.79 (inactive).

With `Cc1nc2ccccn2c(=O)c1CCN1CCC(C(=O)c2ccc(F)cc2)CC1` [Pirenperone] the “fiber score / MBP score” value ([1]; 1 µM) was 0.876, the “fiber score / MBP score” value ([1]; 5 µM) was 0.646 and the myelination ([2]; 1 µM) was -7.44 (inactive). The myelination ([2]; 5 µM) was -11.5 (inactive).

`O=C1c2c(O)cc(O)cc2O[C@H](c2ccc(O)c(O)c2)[C@H]1O` [Distylin] was tested, and the “fiber score / MBP score” value ([1]; 1 µM) was 0.8, the “fiber score / MBP score” value ([1]; 5 µM) was 1.16 and the myelination ([2]; 1 µM) was -6.73 (inactive). The myelination ([2]; 5 µM) was 0.864 (inactive).

With `CC(C)C[C@H](NC(=O)[C@@H](COC(C)(C)C)NC(=O)[C@H](Cc1ccc(O)cc1)NC(=O)[C@H](CO)NC(=O)[C@H](Cc1c[nH]c2ccccc12)NC(=O)[C@H](Cc1cnc[nH]1)NC(=O)[C@@H]1CCC(=O)N1)C(=O)N[C@@H](CCCNC(=N)N)C(=O)N1CCC[C@H]1C(=O)NNC(N)=O` [Goserelin] the “fiber score / MBP score” value ([1]; 1 µM) was 0.788, the “fiber score / MBP score” value ([1]; 5 µM) was 0.867 and the myelination ([2]; 1 µM) was -8.02 (inactive). The myelination ([2]; 5 µM) was -4.2 (inactive).

In the case of `N[C@@H](C(=O)N[C@@H]1C(=O)N2C(C(=O)O)=C(Cl)CS[C@H]12)c1ccccc1` [Cefaclor], the “fiber score / MBP score” value ([1]; 1 µM) is reported as 0.944, the “fiber score / MBP score” value ([1]; 5 µM) is reported as 0.875 and the myelination ([2]; 1 µM) is reported as 1.34 (inactive). For the same compound, the myelination ([2]; 5 µM) was -10.6 (inactive).

In the case of `CN(C)CCC=C1c2ccccc2CCc2ccccc21` [Amitriptyline], the “fiber score / MBP score” value ([1]; 1 µM) is reported as 0.785, the “fiber score / MBP score” value ([1]; 5 µM) is reported as 1.22 and the myelination ([2]; 1 µM) is reported as -0.648 (inactive). The myelination ([2]; 5 µM) was 30.2 (inactive).
